Among all 360,000 compounds or so, about 11,000 (3.1%) were called active. No stated cut-off is given here; in the data, active means activity change below about -30%; inactive means the rest. For the sample, actives were picked, then their nearest neighbours and some compounds at random.
On the % scale 0 is the no-effect control and ±100 the full control effect.

Sequence of D(1A) dopamine receptor (Homo sapiens) (P21728 whole entry, looked up): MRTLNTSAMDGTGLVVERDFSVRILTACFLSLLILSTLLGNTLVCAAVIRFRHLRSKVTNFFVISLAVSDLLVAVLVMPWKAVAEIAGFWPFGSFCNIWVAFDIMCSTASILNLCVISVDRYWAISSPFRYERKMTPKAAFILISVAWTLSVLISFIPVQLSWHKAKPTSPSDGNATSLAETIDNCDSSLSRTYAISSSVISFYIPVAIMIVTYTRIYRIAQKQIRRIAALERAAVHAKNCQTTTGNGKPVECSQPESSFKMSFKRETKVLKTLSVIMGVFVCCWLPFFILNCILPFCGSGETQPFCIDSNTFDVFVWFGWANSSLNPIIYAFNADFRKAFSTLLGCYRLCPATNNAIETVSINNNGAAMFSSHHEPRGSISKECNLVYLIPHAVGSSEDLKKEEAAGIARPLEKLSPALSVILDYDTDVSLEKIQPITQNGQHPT

The assay addresses D(1A) dopamine receptor (Homo sapiens) (UniProt P21728). Description: Antagonist of Human D 1 Dopamine Receptor: qHTS. Conditions: HEK293 TREx D1 cells, calcium flux, dopamine EC80; at 10 µM; stronger effect = lower value. From the text: Dopamine receptors (DARs) are involved in the etiology and/or therapy of a number of neuropsychiatric and endocrine disorders. For instance, all receptor-based antiparkinsonian drugs work via stimulating the […] DAR subtype whereas all FDA-approved antipsychotic agents are antagonists of this receptor. […] There are three different types of allosteric modulators that we are seeking, two of which will stimulate or augment receptor signaling, allosteric agonists and potentiators, while the third, allosteric antagonists, will attenuate receptor signaling. The present primary screening assay measures compound antagonism after an EC80 addition of dopamine by tracking calcium flux in a […], inducible Hek293 Trex D1 cell line. NIH Chemical Genomics Center [NCGC] NIH Molecular Libraries Probe Centers Network [MLPCN] MLPCN Grant: NS064831-01 Assay Submitter (PI): David Sibley
Freshly passaged cells are plated in 1536 well black, clear bottom plates at a density of 4000 cells/well in 3 ul of complete media containing 1x tetracycline inducer. After an overnight incubation at 30 C in 5% CO2, cells are loaded with 2 ul of the no wash Calcium Assay Kit (ABD Bioquest) and incubated at room temperature for 30 to 90 minutes. Agonist read: A 10 cycle (1 second/cycle) baseline measurement is taken and then the FDSS online 1536 pintool delivers 23 nl of compound library (as well as dopamine controls) to the plate. The plate is measured for kinetically at 1 cycle/sec for 180 seconds. Following the 180 second read, 1 ul of an EC80 (negative modulation assay) is delivered by an onboard pipette head. Measurements are taken kinetically for an additional 180 seconds.
For orientation: In qHTS, concentration-response curves come from the screen itself.
As for `COc1cc(NC(=O)Cn2c(=O)n(Cc3ccco3)c(=O)c3oc4ccccc4c32)cc(OC)c1`, the activity change, negative = inhibition is 8.05% (inactive).
`O=C(CCc1cn(Cc2ccc(F)cc2)c2ccccc12)NC1CCCCC1`: the activity change, negative = inhibition is -2.06% (inactive).
The value for `CSc1ncccc1C(=O)NCc1ccccc1Cl` was -34.3% (active); that for `CCOc1ccc(S(=O)(=O)N2CCCCCC2)c2ccccc12` was 1.18% (inactive).
The value for `COc1ccccc1Nc1cc(C(=O)NCCCN(C)C2CCCCC2)c2ccccc2n1` was -69.1% (active); that for `O=[N+]([O-])c1ccc(N2CCN(c3ccc(O)cc3)CC2)c(Cl)c1` was -19% (inactive).
For the molecule `O=C(CCc1ccccc1)Nc1ncc([N+](=O)[O-])s1`, the activity change, negative = inhibition was -30% (active).
In the case of `Cc1ccccc1CNC(=O)c1cccc(NC(=O)c2nsc3ccccc23)c1` it was 3.86% (inactive).
In the case of `CCCn1c(=N)n(CC(O)COc2ccccc2OC)c2ccccc21` (configuration not stated) it was -15% (inactive); in that of `COc1cc(C(=S)N2CCOCC2)cc(OC)c1OC(=O)c1cc([N+](=O)[O-])cc([N+](=O)[O-])c1`, -2.9% (inactive); in that of `Cc1nc(SCCOc2ccc(Cl)cc2)[nH]c(=O)c1Cc1ccccc1`, -8.51% (inactive).
Consider `COc1ccc(N2CCN(c3nc(-c4ccccc4F)nc4ccccc34)CC2)cc1`, for which the activity change, negative = inhibition is -14.4% (inactive).
With `COc1ccc(N2C(=O)CSC23C(=O)N(Cc2cccc(F)c2)c2ccccc23)cc1Cl` (configuration not stated), the activity change, negative = inhibition is -0.577% (inactive).
In the case of `N#Cc1nc(-c2ccc(OCc3ccccc3)cc2)oc1NCCCN1CCOCC1`, the activity change, negative = inhibition is -46.5% (active).
Regarding `CCOC(=O)[C@@H]1[C@H]2COc3cc(OC)ccc3[C@H]2N2C(=O)N(c3ccc(F)cc3)C(=O)[C@]12C`, the activity change, negative = inhibition was -0.628% (inactive).
In the case of `COc1ccc(C)cc1-n1c(-c2ccc(C)cc2)cc2c1CC(C)(C)CC2=O` it was 12.6% (inactive).
Take `COC(=O)c1c(NC(=O)C(C)Oc2ccc(Cl)c(C)c2)sc(C)c1C` (configuration not stated): the activity change, negative = inhibition was 14.5% (inactive).
The value for `CN1CCN(S(=O)(=O)c2ccc(N3CCN(c4ccccc4O)CC3)c([N+](=O)[O-])c2)CC1` was 7.38% (inactive); that for `COc1cc(NC(=O)Cn2nc(-c3ccc(C)c(C)c3)ccc2=O)cc(OC)c1` was -2.73% (inactive); that for `COc1ccc(C(=O)NC(=S)Nc2ccc(N3CCCC3)cc2)cc1OC` was -30.7% (active).
The value for `CCc1nc2onc(C)c2c(=O)n1CC(=O)O` was 10.4% (inactive).
In the case of `COc1ccc(CS(=O)/C(Cl)=C(/Cl)C(=O)Nc2ccc(OC)nc2)cc1` (configuration not stated) it was -16.1% (inactive).
As for `COc1ccc(N2CCN(CCNC(=O)CCN3C(=O)COc4ccccc43)CC2)cc1`, the activity change, negative = inhibition is 2.07% (inactive).
For the molecule `CC(=O)c1c(C)n(S(=O)(=O)c2ccc(Cl)cc2)c2ccc(NS(=O)(=O)c3ccc(Cl)cc3)cc12`, the activity change, negative = inhibition is 0.214% (inactive).
As for `CC1(C(=O)NNC(=S)NCC2CCCO2)CC1(Cl)Cl` (configuration not stated), the activity change, negative = inhibition is -33.9% (active).
The value for `Cc1ccc(N2CC(C(=O)Nc3ccc(N(C)C)cc3)CC2=O)cc1Cl` (configuration not stated) was 2.7% (inactive).
In the case of `CCOc1ccc(N(CC)C(=O)C2CCN(S(=O)(=O)c3cccc4nonc34)CC2)cc1` it was -22% (inactive).
Turning to `CCOc1cc(C(=S)N2CCOCC2)ccc1OS(=O)(=O)c1ccc(Br)cc1`, the activity change, negative = inhibition is -30.6% (active).
In the case of `CCN(c1ccc(Cl)cc1)S(=O)(=O)c1nnc(NC(=O)c2ccco2)s1` it was -1.57% (inactive); in that of `COc1cc(OC)c(OC)cc1/C=C/c1nc2cc3ccccc3cc2c(=O)n1-c1ccc(F)c(Cl)c1`, -0.661% (inactive); in that of `Cc1nn(C)c2c1c(C(F)(F)F)cc(=O)n2C(C)C(=O)NCc1ccc(Cl)cc1` (configuration not stated), 16.7% (inactive).
In the case of `O=C(COC(=O)c1cccc(Cl)c1)Nc1ccc2[nH]c(=O)[nH]c2c1` it was 2.99% (inactive); in that of `CC(C)Cc1nnc(NC(=O)CCc2ccccc2)s1`, 3.92% (inactive).
On to `COc1ccc(N2CCN(S(=O)(=O)c3ccc4c(c3)N(C(C)=O)CCO4)CC2)cc1`, for which the activity change, negative = inhibition was -18% (inactive).
The value for `Cn1nccc1C(=O)N1CCCC(C(=O)c2ccc(Oc3ccccc3)cc2)C1` (configuration not stated) was -33% (active).
For the molecule `Cc1ccc(Cl)cc1N1CCN(S(=O)(=O)c2cc3[nH]c(=O)c(=O)[nH]c3cc2C)CC1`, the activity change, negative = inhibition was 1.65% (inactive).
As to `Cc1cc(NS(=O)(=O)c2ccccc2)no1`, the activity change, negative = inhibition was -52.3% (active).
In the case of `CCCN(CCC)S(=O)(=O)c1ccc(C(=O)Nc2sc3c(c2C(=O)OC)CCN(CC)C3)cc1` it was 27% (inactive).
For `COc1ccc(-c2cc(C(F)(F)F)n3nc(-c4ccccc4)cc3n2)cc1OC`, the activity change, negative = inhibition was 6.49% (inactive).
In the case of `CCc1ccc(N(CC)C(=O)CCn2cnc3onc(-c4ccc(F)cc4)c3c2=O)cc1` it was -6.1% (inactive); in that of `CN1CCN(CC(O)COCc2ccc3c(c2)OCO3)CC1` (configuration not stated), -5.88% (inactive); in that of `COc1cc(C(=O)OCC(=O)NC(C)CCc2ccccc2)cc(OC)c1OC` (configuration not stated), 0.765% (inactive).
`CCOC(=O)c1scc(-c2ccc(C)cc2)c1S(=O)(=O)Nc1cc(C)ccc1C`: the activity change, negative = inhibition is -6.21% (inactive).
In the case of `O=C(NCC(c1cccnc1)N1CCc2ccccc21)c1cccc(C(F)(F)F)c1` (configuration not stated) it was 4.34% (inactive).
The value for `CN(C)CCN(C(=O)C1=COCCO1)c1nc2ccc(Cl)cc2s1` was -46.4% (active); that for `CCc1ccc(-c2nn(-c3ccccc3)cc2CSC(=N)N)cc1` was 46% (inactive).
Turning to `O=C(Nc1ccc(O)c(-c2nc3ccccc3o2)c1)c1ccc(-c2cccc(Cl)c2)o1`, the activity change, negative = inhibition was 8.95% (inactive).
As to `CC(=O)Nc1ccc(S(=O)(=O)N2CCCC2C(=O)O)cc1` (configuration not stated), the activity change, negative = inhibition was 2.28% (inactive).
As to `CCN(CCCNC(=O)c1c(C)oc2ncn(CC(C)C)c(=O)c12)Cc1ccccc1`, the activity change, negative = inhibition was 0.919% (inactive).
For the molecule `COC(=O)c1ccc(NC(=O)CCc2c(C)nn(-c3ccc(N4CCCC4)nn3)c2C)cc1`, the activity change, negative = inhibition was -3.84% (inactive).
`CCOC(=O)c1nnn2c1nc(N1CCN(c3ccccc3)CC1)c1ccccc12`: the activity change, negative = inhibition is -35.4% (active).
In the case of `Cc1ccc(C(=O)Cc2nnc(C)s2)cc1` it was 7.19% (inactive); in that of `CC(C)Sc1oc(-c2cccs2)nc1S(=O)(=O)c1ccc(Cl)cc1`, 14.3% (inactive).
In the case of `COc1ccc(CCNc2ncnc3nc[nH]c23)cc1OC`, the activity change, negative = inhibition is -23.9% (inactive).
For the molecule `CC(NC(=O)c1cc(=O)[nH]c2ccccc12)c1ccc(F)cc1F` (configuration not stated), the activity change, negative = inhibition was -0.391% (inactive).
`Cc1ccc(Cl)cc1N1CCN(C(=O)CN2C(=O)COc3ccc(S(=O)(=O)N4CCOCC4)cc32)CC1`: the activity change, negative = inhibition is 3.53% (inactive).
In the case of `CCN(C(=O)c1sc2cc(OC)ccc2c1Cl)c1ccccc1` it was 1.09% (inactive).

These data come from PubChem BioAssay AID504652 (National Center for Advancing Translational Sciences (NCATS), 2011).
